According to ChEMBL document CHEMBL3988442, “University of Dundee, Small-Polar-MMV Screening Library” (2021):

target: AMP-activated protein kinase, AMPK (Homo sapiens) (UniProt P54646+O43741+P54619+Q9UGJ0+Q9Y478+Q13131+Q9UGI9); assay: AMP-dependent Kinase enzyme assay. An in vitro enzyme assay that detects ADP turnover that is directly proportional to AMPK activity. This uses naive AMPK that is activated during the assay with MK-8722; format: functional; design: scale not given: direction of the effect not stated beside the values; settings: 30 µM

Q: For `C[C@@H]1CN(C(=O)C2(Cn3cccn3)CC2)CC[C@@]1(O)C1CC1`, which Percent Effect is on record?
A: The Percent Effect was -6.74%.

Q: For `O=C(Cc1c(F)cccc1Cl)Nc1cc(N2CCOCC2)ncn1`, which Percent Effect is on record?
A: The Percent Effect was 5.35%.

Q: For `Cc1cnn(CCCNC(=O)NC(C)C(=O)Nc2ccccc2)c1` (stereo not given), which Percent Effect is on record?
A: Its Percent Effect is 4.78%.

Q: `COc1ccccc1CN1CCC(c2nccc(C)n2)C1` (stereo not given) was tested. Which Percent Effect did it give?
A: The Percent Effect was -3.97%.

Q: `O=C1CN(Cc2cn(CC3CCN(C4CCSCC4)CC3)nn2)CCN1` was tested. Which Percent Effect did it give?
A: Its Percent Effect is -3.51%.

Q: With `Cc1noc(C)c1C(=O)N1CCC(c2cc3cnccc3[nH]2)CC1` as the compound, how does the Percent Effect read?
A: The Percent Effect was 16.4%.

Q: Which Percent Effect does the source give for `CC(C)c1nccn1CC1CCCN1Cc1nc2ccccc2n1C` (stereo not given) here?
A: Its Percent Effect is 4.02%.

Q: For `Cc1nnc(-c2cccc(C#N)c2)n1C1CCN(C2CC2)C1=O` (stereo not given), which Percent Effect is on record?
A: Its Percent Effect is -1.74%.

Q: Which Percent Effect does the source give for `CN(C(=O)c1ccccn1)c1nnc(C2CCOC2)s1` (stereo not given) here?
A: The Percent Effect was 9.22%.

Q: How did the Percent Effect turn out when `O=C(NCC1CCOC1)c1cc(-c2ccc(Cl)cc2)n[nH]1` (stereo not given) was run?
A: Its Percent Effect is 1%.

Q: How did the Percent Effect turn out when `CCc1c(C(=O)Nc2ccc(F)c(C(=O)NC)c2)cnn1CC(C)C` was run?
A: The Percent Effect was 11.4%.

Q: Which Percent Effect does the source give for `CSc1ncccc1C(=O)Nc1ccc(Cn2ccccc2=O)cc1` here?
A: Its Percent Effect is -11.3%.

Q: Which Percent Effect does the source give for `CN1CCCC(c2nccnc2-c2cccc(C(F)(F)F)c2)C1` (stereo not given) here?
A: Its Percent Effect is 26.4%.

Q: For `CCc1nc(C)c(CN2CCOC(CCCC(C)C)C2)[nH]1` (stereo not given), which Percent Effect is on record?
A: Its Percent Effect is -6.7%.

Q: For `CC(C)Cn1nc(-c2ccc(C(=O)O)cc2)cc1-c1ccc(F)cc1`, which Percent Effect is on record?
A: The Percent Effect was 22.7%.

Q: With `CCN(CC1=CCN(C)CC1)C(=O)CCOC` as the compound, how does the Percent Effect read?
A: The Percent Effect was -8.72%.

Q: With `O=c1cc(N2CCNCC2)cnn1Cc1noc(C2CCCC2)n1` as the compound, how does the Percent Effect read?
A: Its Percent Effect is -1.96%.

Q: `COc1cccc(C(C(=O)O)N2CCSCC2)c1F` (stereo not given) was tested. Which Percent Effect did it give?
A: Its Percent Effect is -1.18%.

Q: Which Percent Effect does the source give for `CC(CC(=O)c1ccccc1)NC(=O)c1ccon1` (stereo not given) here?
A: Its Percent Effect is 8.5%.

Q: How did the Percent Effect turn out when `CC(C)c1cc(C(=O)NCCc2nc(-c3cccnc3)n[nH]2)[nH]n1` was run?
A: Its Percent Effect is 57.4%.
